Screening data deposited in PubChem by several laboratories.
A selection: hits, their analogues and other compounds. The true share with any hit is near 2%.
Platelet DG rel: modulates dense granule release in human platelets. human platelet-rich plasma, SFLLRN dense granule ATP release, luminescence. inhibition, %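 (compounds screened at 7.5 µM in platelet-rich plasma)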. 0.22% of 300,000 active;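 active = mean replicate score, as percent of positive control, at or above 50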
PolyA inhibitor: blocks polyadenylation in yeast reporter cells | 0.02% of 300,000 active | S. cerevisiae SKY197-pL101 polyadenylation reporter, beta-gal luminescence; efflux-impaired pdr1/pdr3 knockout yeast; score 100 = 6 SD above DMSO | activity score, % at 12 µM;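 active = lowest replicate activity score at least 50, where 100 means six control SD above control mean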;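 also: yeast exposed to compound for 9 h at 30 °C; higher score means more reporter readthrough which indicates perturbed polyadenylation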
Yeast superoxide: yeast age-related superoxide inhibition as caloric restriction mimetic. S. cerevisiae aged cells, superoxide DHE fluorescence; active compounds read low. superoxide response (% of plate mean), % at 10 µM. 0.18% of 330,000 active. AID 2690;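 active = superoxide response under a set limit, about three screen SD below normal, cut at about 65% in these data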;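 also: yeast aged for seven days with compound at 30 °C before DHE staining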
SKKanGAS inh: blocks kanamycin growth of S. pyogenes SKKanGAS strain | BacTiter-Glo, 6 h | inhibition, % at 7.5 µM | 1.3% of 300,000 active;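 active = mean replicate score, as percent of positive control median, at least 50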;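 also: strain carries kanamycin resistance gene driven by streptokinase promoter and grows in 40 µg/ml kanamycin; loss of luminescence reflects streptokinase promoter inhibition or plain growth inhibition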
Calb FLC: affects C. albicans growth with fluconazole; C. albicans CaCi-2 (fluconazole-resistant clinical isolate) + fluconazole, Alamar Blue growth, 48 h; 0.57% of 300,000 active; AID 1979; growth inhibition, % (no concentration beside the values);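 active = growth inhibition above about 58% in most replicates, limit read from the data, passing the limit was not always enough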;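 also: all wells also contain fluconazole at 8 µg/ml as a sub-toxic cotreatment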
Numbers stand for hits; n = inactive; u = inconclusive; x = no result given.

SMILES | Platelet DG rel | PolyA inhibitor | Yeast superoxide | SKKanGAS inh | Calb FLC
O=C(COc1ccc(S(=O)(=O)N2CCOCC2)cc1)NCCN1CCOCC1 | n | n | n | n | n
Clc1ccc(-c2nc(N3CCCCC3)nc3ccccc23)cc1 | n | n | n | 90 | x
Cc1cc(NC(=O)c2ccccc2F)n(-c2nc3ccccc3[nH]2)n1 | n | n | n | u | n
CCOc1ccc(CCNC(=O)COC(=O)c2ccc[nH]c2=O)cc1OCC | x | x | n | x | x
O=C(CCN1C(=O)/C(=C\c2ccccc2)SC1=S)NNC(=O)c1ccccc1O | n | n | n | 51 | n
COc1ccc(S(=O)(=O)N2CCN(C(=O)CNC(=O)c3ccc4c(c3)OCO4)CC2)cc1 | n | n | n | n | x
Cc1ccc(NC2=C/C(=N/S(=O)(=O)c3cccs3)c3ccccc3C2=O)cc1 | n | n | n | 89 | n
CCCCNc1c(-c2cccc(-c3cc(C(C)=O)cs3)c2)nc2ccc(C)cn12 | n | n | n | 53 | n
COc1cccc(/C=N/NC(=O)c2nc(-c3ccccc3)cc(-c3ccccc3)n2)c1O | n | n | n | n | 114
O=C(CCC1CCCC1)c1c(O)c2ccccc2oc1=O | n | n | n | 54 | n
Cc1c(C#N)c(NC(=O)CCl)n(Cc2ccccc2)c1C | n | n | n | n | 97
COc1ccc(C(=O)CC(=O)C(=O)Nc2ccccc2C(F)(F)F)cc1 | n | n | n | 84.6 | n
[O-][n+]1cccc2c(Br)cc(Br)c(O)c21 | n | n | n | 76 | 109
Cc1ccc(S(=O)(=O)/N=C(/c2ccccc2)N2CCOCC2)c(C)c1 | n | n | n | n | 81
CN(/N=C/c1ccc(Cl)cc1Cl)c1ncc(Cl)cc1C(F)(F)F | n | n | n | 76 | n
Cc1ccccc1C(=O)Nc1cc(S(=O)(=O)N2CCOCC2)ccc1N1CCN(C)CC1 | x | x | n | x | x
O=C(NC(CO)(CO)CO)[C@@H]1CCCN1S(=O)(=O)c1cccc2cccnc12 | x | x | n | x | x
CCOC(=O)C1CCN(C(=O)c2ccc3c(c2)NC(=O)/C(=C/c2ccccc2)S3)CC1 | n | n | n | n | n
Cc1csc(NC(=O)c2ccc(Cl)nc2)n1 | n | n | n | n | n
CCc1ccc(/C=C2/SC(=S)N(CC(=O)Nc3nc4ccccc4s3)C2=O)cc1 | n | n | n | 79 | n
COc1ccc(-c2csc3nc[nH]c(=O)c23)cc1OC | n | n | n | n | n
COc1ccc2c3c(cccc13)C(=O)N(O)C2=O | n | n | n | n | n
CCOC(=O)c1cnc(-n2nc(C)cc2C)nc1Nc1ccc(C)cc1 | n | n | x | 95 | n
COC(=O)c1ccccc1NC(=O)c1nc(S(=O)(=O)Cc2ccccc2)ncc1Cl | n | n | n | 58 | n
Cc1cc(=O)n2nc(N3CCCC(C(=O)Nc4ccc(C)c(C)c4)C3)sc2n1 (stereo unspecified) | n | n | n | n | n
SMILES | Platelet DG rel | PolyA inhibitor | Yeast superoxide | SKKanGAS inh | Calb FLC
Cc1cc(C)n(-c2nnc(NC(C)(C)C)nn2)n1 | n | n | n | n | n
CCC(=O)NC(c1ccc(OC)cc1)c1cc(Cl)c2cccnc2c1O (stereo unspecified) | n | n | n | n | 103.6
O=C(CCCN1C(=O)/C(=C/c2ccccc2Cl)SC1=S)NNC(=O)c1ccccc1 | n | n | n | n | n
CC1(C)CN(c2ccc(N3CC(C)(C)C3=O)cc2)C1=O | n | n | n | n | n
Cc1cc(F)ccc1S(=O)(=O)Nc1ccccc1C(=O)Nc1ccccc1-c1nc2ccccc2[nH]1 | n | n | n | 58 | u
COc1ccc(/C=C/C(=O)NC(=S)Nc2ccccn2)cc1 | n | n | n | n | n
O=C(OCC#CCSc1nnc(-c2cccc3ccccc23)o1)c1cnc[nH]1 | x | x | n | x | x
C=C(c1ccccc1Cl)[n+]1ccccc1 | n | u | n | n | n
O=C(Nc1ccccc1Cl)N1CCN(c2ccc3nnc(-c4ccccc4)n3n2)CC1 | n | n | n | n | n
Cc1ccc(C)c(/C=N/NC(=S)NCCc2ccccc2)c1 | n | n | n | 54 | n
COc1cc(C(=O)NCc2nnc(SCC(=O)NC3CCCCC3)o2)cc(OC)c1OC | n | n | n | n | n
CCOC(=O)[C@H]1[C@H]2COc3ccccc3[C@@H]2N2C(=O)[C@@H](CO)NC(=O)[C@@]12C | x | x | n | x | x
COC(=O)c1c(-c2cccs2)csc1NC(=O)c1cccnc1 | n | n | n | n | 95
CCOC(=O)CC(NC(=O)CCc1c(C)nc2ncnn2c1C)c1ccc(C)cc1 (stereo unspecified) | n | n | n | n | n
Nc1ccc(C#Cc2ccc3sc4ccccc4c(=O)c3c2)cc1 | n | n | n | n | n
O=C(CSc1nc2c(cnn2-c2ccccc2)c(=O)[nH]1)N1N=C(c2cccs2)CC1c1ccc(F)cc1 (stereo unspecified) | n | n | n | 50.6 | n
CN1CCN(C(=O)c2ccc(CNS(=O)(=O)c3cccc(Cl)c3)cc2)CC1 | n | n | n | n | n
O=C(CCNC(=O)N1CC(=O)Nc2ccccc21)Nc1cccc(Cl)c1 | n | n | n | n | n
Cn1c(SC2=CS(=O)(=O)c3ccccc32)nc2ccccc21 | n | n | n | n | 92
Cc1ccc(S(=O)(=O)NC(=O)Nc2cc(C)ccc2F)cc1 | n | n | n | n | n
CCN1CCN(C(=O)CCc2nnc3ccc(N4CCC5(CC4)OCCO5)nn23)CC1 | n | n | n | n | n
Oc1ccc(/C=N/Nc2cccc(Cl)n2)c(O)c1 | 50.3 | n | n | n | n
CC(C)(C)c1ccc(OCC(=O)NNC(=S)NC(=O)c2ccco2)c(Br)c1 | n | n | n | 118.5 | n
COc1ccc(CCn2c(=S)[nH]c3ccc(N4CCOCC4)cc3c2=O)cc1OC | n | n | n | n | n
COc1cnc(-c2ccccn2)nc1Oc1ccc(Cl)c2ccccc12 | n | n | n | 93 | n
SMILES | Platelet DG rel | PolyA inhibitor | Yeast superoxide | SKKanGAS inh | Calb FLC
CC(=O)Nc1ccc(NC(=O)CCN2C(=O)c3ccccc3C2=O)cc1 | n | n | n | n | n
CNC(=S)N1CCC(c2nc3ccccc3s2)CC1 | n | n | n | n | u
S=c1[nH]c2ncccc2o1 | n | n | n | n | n
COC(=O)c1cc(COC(=O)CNC(=O)c2ccc(Br)cc2)oc1C | x | x | n | x | x
COc1ccc(N=C2S/C(=C\c3ccc(N4CCOCC4)o3)C(=O)N2CCc2c[nH]c3ccccc23)cc1 | n | n | n | 59 | n
CCC1CCCCN1S(=O)(=O)c1ccc(C(=O)Nc2nnc(C3CC3)o2)cc1 (stereo unspecified) | n | n | n | 60 | n
Cc1c(C)c2ccc(OCC(=O)Nc3ccccn3)c(C)c2oc1=O | 52.2 | n | n | n | n
COc1ccc(CCNC(=O)CN2c3cccc4cccc(c34)S2(=O)=O)cc1OC | n | n | n | n | n
